# Measurements: PubChem BioAssay AID488809 (Broad Institute, 2010)
# Potency and affinity values are given separately. Results filed as inconclusive are left out. Calls of active or inactive are those of the source. How the calls were made is not given here.
# Experiment: cytotoxicity in NIH-3T3 fibroblasts, dose response, cytotoxicity control for antifungal drug resistance project, cell-based, Alamar Blue, fluconazole, dry powder (AID 488809)
# Details: NIH-3T3 fibroblasts + fluconazole, Alamar Blue viability, 48 h; series mostly up to 26 µM; activity change, negative = toxicity: at the top concentration
row,Compound,"activity change, negative = toxicity"
1,COc1ccc(OC)c2c(C)cc(N3CCN(C(=O)c4ccc(Cl)cc4)CC3)nc12,-28.7% (inactive)
2,COc1ccc2c(c1)c1nc3n(c(=O)c1n2CC(=O)N1CCC(C)CC1)CCS3,15.5% [at 2.6 µM] (inactive)
3,CCCCNC(=O)N1CCN(c2ccnc3cc(Cl)ccc23)CC1,-26.3% (inactive)
4,Cc1nn(S(C)(=O)=O)c2ccccc12,-23.7% (inactive)
5,O=C(c1ccc(Cl)cc1)N1CCN(c2ccc(Cl)cc2)CC1,-4.29% (inactive)
6,COC(=O)Cn1nc(C)c2ccccc21,-27.1% (inactive)
7,O=C(Cn1c2ccccc2c2nc3n(c(=O)c21)CCS3)N1CCCC1,-31.6% (inactive)
8,COC(=O)Cn1nc(-c2ccc(C)cc2)c2ccccc21,-25.3% (inactive)
9,COC(=O)Cn1nc(-c2ccccc2)c2ccccc21,-21.6% (inactive)
10,COC(=O)Cn1nc(-c2ccc(Cl)cc2)c2ccccc21,-3.6% (inactive)
11,CCOC(=O)c1c2ccccc2nn1Cc1ccc(Cl)cc1,-15.4% (inactive)
12,O=C(Cn1c2ccccc2c2nc3n(c(=O)c21)CCCS3)c1ccc(F)cc1,-25.7% (inactive)
13,O=C(c1ccc(Cl)cc1)N1CCN(c2ccccn2)CC1,-27.1% (inactive)
14,O=C(Cn1nc(C(=O)N2CCCCC2)c2ccccc21)N1CCOCC1,-21.6% (inactive)
15,Cc1ccc(C(=O)N2CCN(c3ccnc4cc(Cl)ccc34)CC2)cc1,-43.6% (inactive)
16,O=C(Cn1c2ccccc2c2nc3n(c(=O)c21)CCS3)NCCc1ccc(Cl)cc1,-24.4% (inactive)
17,CC1CCN(C(=O)Cn2c3ccccc3c3nc4n(c(=O)c32)CCS4)CC1,-29.2% (inactive)
18,CNC(=O)Cn1nc(-c2ccccc2)c2ccccc21,-27.9% (inactive)
19,COC(=O)Cn1nc(-c2ccccc2)c2cc(Cl)ccc21,-27.8% (inactive)
20,O=C(O)c1nn(Cc2ccc(Cl)cc2)c2ccccc12,-16% (inactive)
21,CCCNC(=O)Cn1nc(-c2ccccc2)c2ccccc21,-10.7% (inactive)
22,O=C(O)c1c2ccccc2nn1Cc1ccc(Cl)cc1,-10.5% (inactive)
23,O=C(c1ccccc1)N1CCN(c2ccnc3cc(Cl)ccc23)CC1,-29.5% (inactive)
24,O=c1c2[nH]c3ccccc3c2nc2n1CCS2,-20.2% (inactive)
25,O=C(Cn1nc(-c2ccccc2)c2cc(Cl)ccc21)N1CCOCC1,-33% (inactive)
